# Source: PubChem BioAssay (several laboratories)
# Sampled rows, rich in hits. Any-hit rate of the full collection: about 3.9%.
# CCHF vOTU inh: CCHFV vOTU protease inhibitors, primary screen, biochemical, Pep-AMC substrate, fluorescence | Crimean-Congo hemorrhagic fever virus L polyprotein viral ovarian tumor (vOTU) protease … | inhibition, % at 11.5 µM | 370,000 tested, 0.55% active | AID 651958, 2012; in the data active = inhibition above about 30%; note: 0% = vehicle wells with enzyme and 100% = no enzyme wells
# Anthrax LF prot: Bacillus anthracis LF protease inhibitors, primary screen, biochemical, multiplex microsphere, MLPCN library. Lethal factor (Bacillus anthracis), P15917. multiplex microsphere protease cleavage assay. inhibition, % at 10 µM. 360,000 tested, 0.12% active; note: plate controls were buffer without enzyme for full effect and enzyme alone for no effect
# Target sequence (P15917 whole entry, looked up): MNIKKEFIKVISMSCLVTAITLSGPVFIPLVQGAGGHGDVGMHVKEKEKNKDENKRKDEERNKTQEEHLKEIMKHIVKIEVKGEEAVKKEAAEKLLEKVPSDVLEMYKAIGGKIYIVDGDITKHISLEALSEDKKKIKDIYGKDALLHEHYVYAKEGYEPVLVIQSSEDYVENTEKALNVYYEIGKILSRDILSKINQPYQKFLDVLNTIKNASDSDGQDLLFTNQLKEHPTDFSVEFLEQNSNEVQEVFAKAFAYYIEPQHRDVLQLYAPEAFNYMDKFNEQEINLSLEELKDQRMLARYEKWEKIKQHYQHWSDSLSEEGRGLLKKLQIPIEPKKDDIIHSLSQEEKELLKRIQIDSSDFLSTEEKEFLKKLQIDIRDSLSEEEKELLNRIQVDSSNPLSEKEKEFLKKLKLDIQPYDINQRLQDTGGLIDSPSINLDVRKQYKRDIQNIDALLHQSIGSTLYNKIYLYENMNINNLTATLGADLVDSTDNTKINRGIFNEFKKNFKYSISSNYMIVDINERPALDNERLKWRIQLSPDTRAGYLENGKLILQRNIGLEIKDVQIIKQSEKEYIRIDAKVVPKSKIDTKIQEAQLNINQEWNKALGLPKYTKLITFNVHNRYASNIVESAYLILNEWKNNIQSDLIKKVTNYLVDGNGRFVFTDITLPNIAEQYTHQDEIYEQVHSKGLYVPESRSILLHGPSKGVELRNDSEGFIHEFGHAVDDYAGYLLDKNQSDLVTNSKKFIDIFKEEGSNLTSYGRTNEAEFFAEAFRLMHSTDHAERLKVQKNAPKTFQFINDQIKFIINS
# BoNT F protease: BoNT/F light chain protease inhibitors, primary screen, biochemical, flow cytometry, MLPCN library; inhibition, % at 10 µM; 360,000 tested, 0.22% active; Multiplex microsphere protease cleavage assay; Botulinum neurotoxin type F light chain protease (Clostridium botulinum); in the data active = inhibition above about 35%, passing the limit was not always enough; inconclusive = no clear call, values can overlap the other calls; note: plate controls were buffer without enzyme for full effect and enzyme alone for no effect
# 3CLpro inhibitor: SARS-CoV 3CLpro protease inhibitors, primary screen, biochemical, quenched FRET. Replicase polyprotein 1ab (Severe acute respiratory syndrome coronavirus), P0C6X7. recombinant SARS-CoV 3CLpro, quenched FRET peptide cleavage. inhibition, % at 6 µM. 290,000 tested, 0.14% active; in the data active = inhibition above about 12%
# Bead autofluor: flagged as autofluorescent in microsphere protease counterscreen; compound autofluorescence counterscreen, microsphere flow cytometry; hits give high values; fluorescence intensity (concentration not given with the values); 360,000 tested, 3.1% active; AID 624483; in the data active = fluorescence intensity above about 16000; inconclusive = no clear call, values can overlap the other calls
# BoNT A protease: BoNT/A light chain protease inhibitors, primary screen, biochemical, flow cytometry, MLPCN library; multiplex microsphere protease substrate cleavage; inhibition, % at 10 µM; 360,000 tested, 0.17% active; AID 588499, 2011; note: plate controls were buffer without enzyme for full effect and enzyme alone for no effect
# * = called active by the depositor; ? = inconclusive; . = no result shown. Cut-off read from the data, not from the text of the source, unless noted: active = inhibition above about 30%; inconclusive = no clear call, values can overlap the other calls; inactive = below that.
SMILES,CCHF vOTU inh,Anthrax LF prot,BoNT F protease,3CLpro inhibitor,Bead autofluor,BoNT A protease
COc1ccc(-c2nnn(CC(=O)NCCc3c[nH]c4ccccc34)n2)cc1OC,-6,-2,-4,4,21211*,-2
Cn1c(CCNC(=O)c2ccco2)nc2cc(NS(=O)(=O)c3ccc(Cl)cc3)ccc21,4,-2,-6,-7,21550*,-6
O=C(NCc1ccco1)C1CCCN(S(=O)(=O)c2ccccc2[N+](=O)[O-])C1 (stereo unspecified),2,.,.,.,.,.
c1ccc2c(c1)NC1(CCCCCC1)n1c-2nc2ccccc21,-221,.,.,0,.,.
Cc1ccc(CSCCNC(=O)/C=C/c2ccc(Cl)cc2)cc1,0,1,3,2,21860*,2
CC(=O)c1cc(-c2ccccc2)n(CC(=O)NCc2ccc(Cl)cc2)c1C,-1,.,.,.,.,.
c1ccc(-c2c[nH]c3ccc(OCCN4CCOCC4)c(-c4ccccc4)c23)cc1,-4,.,.,.,.,.
COc1ccc(S(=O)(=O)N2CCN(C(=O)c3c(C)nn(-c4ccccc4)c3C)CC2)cc1,14,1,-5,.,3441,0
COc1ccc(-n2cc(CNCC3CCOCC3)c(-c3cccc(F)c3)n2)cc1,1,-1,-7,-5,2640,0
COc1cc(/C=C2\SC(=S)N(C(C(=O)O)c3ccccc3)C2=O)cc(OC)c1OC (stereo unspecified),14,0,2,3,2516,2
c1ccc2[nH]c(CSc3nccs3)nc2c1,-3,?,3,1,?,2
CC(=O)OCCCN1C(=O)c2ccc(Br)cc2C1=O,3,-10,1,0,22144*,?
Cc1cccc(C)c1OCC(O)CNC(C)(C)C (stereo unspecified),4,-3,2,0,16186*,1
O=C(NC1CCCCCC1)C1c2ccccc2C(=O)N1C1CC1 (stereo unspecified),.,-4,-12,-3,11269,-1
COc1cc(C(=O)OCC(=O)Nc2ccc(F)cc2F)cc(OC)c1OC,-9,-10,-4,1,20961*,?
CCn1c2c(n(C(C)=O)c1=O)C=C(C(=O)N1CCCC1)C(C)C(c1ccccc1)=C2 (stereo unspecified),-6,.,.,.,.,.
CCOc1cc(/C=N/N=C2/NC(=O)C(CC(=O)O)S2)ccc1OCc1ccc(Cl)cc1Cl (stereo unspecified),.,6,5,4,4455,1
Cc1cccc2sc(NC(=O)CSCc3ccccc3)nc12,-7,-1,1,1,23019*,?
N#Cc1ccc(/C=C2\CC3(OC(=O)C4CCCCC4)CCCN2C3)cc1 (stereo unspecified),6,.,.,.,.,.
COC(=O)CNC(=O)c1cccc(Cl)c1,2,-3,-3,-4,4407,1
C=CCNC(=O)CN(C(=O)c1csc2ccc(Cl)cc12)c1cccc(Br)c1,5,.,.,.,.,.
CC(C)CCn1c(CN2CCN(Cc3ccccc3)CC2)nc2c1c(=O)n(C)c(=O)n2C,14,3,-1,-2,20587*,?
O=C(Nc1ccc(OC(F)(F)F)cc1)Nc1nc2ncccn2c1-c1ccc(C(F)(F)F)cc1,-17,.,.,.,.,.
O=C(C[n+]1cc(Br)cc2ccccc21)c1ccccc1,-7,46*,34,-4,6295,100*
Cn1c(-c2ccc(F)cc2)cnc1NCc1ccccc1,-10,-4,-6,1,17208*,-3
SMILES,CCHF vOTU inh,Anthrax LF prot,BoNT F protease,3CLpro inhibitor,Bead autofluor,BoNT A protease
CCN1CCN(c2nc3sc4c(c3c(=O)n2-c2ccc(OC)cc2)CCCCC4)CC1,4,0,-3,-7,16947*,-1
O=C(c1ccccc1)c1cc2ccc(O)cc2oc1=O,13,-2,-3,1,20651*,0
O=C(Cc1ccccc1)NCC(=O)N1CCCCCC1,10,2,3,-6,22214*,2
CC(C)CN1C(=O)[C@@]2(CC(=O)N(C)C2c2ccccc2)c2cc(-n3cc(CCc4ccccc4)nn3)ccc21 (stereo partly specified),20,.,.,.,.,.
O=C(c1ccco1)c1cn(Cc2ccccc2Cl)c2ccccc12,-5,0,-2,-2,24624*,?
O=C(CCS(=O)(=O)c1ccccc1)Nc1ccc(F)cc1F,-2,.,.,.,.,.
CCN(c1ccc(N=Cc2c(O)n(Cc3ccc(OC)cc3)c(=O)c3ccccc23)cc1)C(C)C,5,13,52*,-6,55670*,37*
Cc1cc(NC(=O)C2CC(=O)OC2c2ccccc2)no1 (stereo unspecified),-1,0,-5,3,23968*,-1
CN(c1ccccc1C(=O)N1CCc2ccccc2C1)S(C)(=O)=O,20,-4,0,-7,22577*,0
CCOC(=O)N1CCN(C(=O)c2ccc(CS(=O)(=O)c3ccccc3OC)o2)CC1,-8,-2,6,-5,20166*,?
Brc1ccc(Cn2nnc(-c3ccc(N4CCOCC4)cc3)n2)cc1,-2,.,.,.,.,.
CCOC(=O)C1=C(N)OC2=C(C(=O)CC(C)(C)C2)C1c1ccccc1OCC#N (stereo unspecified),-7,1,2,-3,20405*,1
Clc1cccc(CSc2ncn(-c3ccccc3)n2)c1,-5,0,-4,-2,16759*,-1
Cc1cccc(Nc2nc(N)nc(CN3CCN(c4ccccc4)CC3)n2)c1,-5,-3,-5,-6,23528*,?
C[C@H](O)[C@@H]1CN2CCc3ccc(N4CCOCC4)cc3[C@@H]2C[C@@H]1N(C)C(=S)NCCc1ccccc1,-12,.,.,.,.,.
CCN1/C(=C\c2ccc3cc(C)ccc3[n+]2CC)Sc2cc(C)c(C)cc21,10,-64,-82,-17,7412,42*
CCCCCCOc1ccc(CN2CCN(C)CC2)cc1,-7,-2,-4,-1,24568*,?
CS(=O)(=O)Nc1ccc(Cc2ccc(NS(C)(=O)=O)cc2)cc1,4,1,-6,0,20871*,-4
CC(C)Oc1cccc(-c2n[nH]c(=S)n2N=Cc2cccc([N+](=O)[O-])c2)c1,10,.,.,.,.,.
COc1ccc(NC(=O)c2cc(S(=O)(=O)N3CCOCC3)ccc2C)cc1S(=O)(=O)N1CCCCC1,-2,2,3,.,3883,0
CCOc1ccc(-c2cc(C(=O)NCCCN3CCN(CC)CC3)c3ccccc3n2)cc1,-40,0,-4,-3,21315*,?
O=S(=O)(Nc1ccc2c(c1)nc1n2CCN(Cc2ccccc2)C1)c1ccc(F)cc1,-1,3,-12,-1,24166*,2
CC(C)C[C@@H]1NC(=O)[C@H]2C[C@]3(c4ccccc4)c4ccccc4N[C@H]3N2C1=O,8,.,.,.,.,.
O=C(c1nsc(Cl)c1Cl)N1CCCCC1,6,-1,0,8,20635*,0
CC(C)N1C(=O)S/C(=C/c2cccnc2)C1=O,4,-3,2,-3,22160*,?
